IP6K1 inhibitor: IP6K1 kinase inhibition | Q92551 | IP6K1 kinase, ADP-Glo luminescence, 2 h; hits give low values | activity change, % (series mostly up to about 58 µM) | 140,000 tested, 0.81% active | AID 1645851; in the data active = activity change below about -25%; note: % is set by controls: 0 for no effect and ±100 for the full control effect
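ADP-Glo luminescence measures ADP made by human IP6K1 during a 2 h RT reaction with ATP/IP6 (mix at 1.3 mM/130 uM); top library doses 57.5 and 19.1 uM final.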
KDM5B inhibitor: blocks human KDM5B histone demethylase activity | Q9UGL1 | KDM5B demethylase, FDH-coupled NADH fluorescence (FDH is formaldehyde dehydrogenase) | Potency, µM (top dose mostly 57.7 µM), most hits filed as inhibitors | 220,000 tested, 2.6% active | AID 1347165; active = well fitted inhibition curve with a large enough effect; inconclusive = small, poorly fitted or top-dose-only effect; inactive = no such curve, though single readings can be large or run the other way; note: potency is the fitted concentration of half-maximal effect; 0% is about no effect; nearly all actives have a fitted effect of over 70% in size
Target sequence (Q9UGL1 whole entry, looked up): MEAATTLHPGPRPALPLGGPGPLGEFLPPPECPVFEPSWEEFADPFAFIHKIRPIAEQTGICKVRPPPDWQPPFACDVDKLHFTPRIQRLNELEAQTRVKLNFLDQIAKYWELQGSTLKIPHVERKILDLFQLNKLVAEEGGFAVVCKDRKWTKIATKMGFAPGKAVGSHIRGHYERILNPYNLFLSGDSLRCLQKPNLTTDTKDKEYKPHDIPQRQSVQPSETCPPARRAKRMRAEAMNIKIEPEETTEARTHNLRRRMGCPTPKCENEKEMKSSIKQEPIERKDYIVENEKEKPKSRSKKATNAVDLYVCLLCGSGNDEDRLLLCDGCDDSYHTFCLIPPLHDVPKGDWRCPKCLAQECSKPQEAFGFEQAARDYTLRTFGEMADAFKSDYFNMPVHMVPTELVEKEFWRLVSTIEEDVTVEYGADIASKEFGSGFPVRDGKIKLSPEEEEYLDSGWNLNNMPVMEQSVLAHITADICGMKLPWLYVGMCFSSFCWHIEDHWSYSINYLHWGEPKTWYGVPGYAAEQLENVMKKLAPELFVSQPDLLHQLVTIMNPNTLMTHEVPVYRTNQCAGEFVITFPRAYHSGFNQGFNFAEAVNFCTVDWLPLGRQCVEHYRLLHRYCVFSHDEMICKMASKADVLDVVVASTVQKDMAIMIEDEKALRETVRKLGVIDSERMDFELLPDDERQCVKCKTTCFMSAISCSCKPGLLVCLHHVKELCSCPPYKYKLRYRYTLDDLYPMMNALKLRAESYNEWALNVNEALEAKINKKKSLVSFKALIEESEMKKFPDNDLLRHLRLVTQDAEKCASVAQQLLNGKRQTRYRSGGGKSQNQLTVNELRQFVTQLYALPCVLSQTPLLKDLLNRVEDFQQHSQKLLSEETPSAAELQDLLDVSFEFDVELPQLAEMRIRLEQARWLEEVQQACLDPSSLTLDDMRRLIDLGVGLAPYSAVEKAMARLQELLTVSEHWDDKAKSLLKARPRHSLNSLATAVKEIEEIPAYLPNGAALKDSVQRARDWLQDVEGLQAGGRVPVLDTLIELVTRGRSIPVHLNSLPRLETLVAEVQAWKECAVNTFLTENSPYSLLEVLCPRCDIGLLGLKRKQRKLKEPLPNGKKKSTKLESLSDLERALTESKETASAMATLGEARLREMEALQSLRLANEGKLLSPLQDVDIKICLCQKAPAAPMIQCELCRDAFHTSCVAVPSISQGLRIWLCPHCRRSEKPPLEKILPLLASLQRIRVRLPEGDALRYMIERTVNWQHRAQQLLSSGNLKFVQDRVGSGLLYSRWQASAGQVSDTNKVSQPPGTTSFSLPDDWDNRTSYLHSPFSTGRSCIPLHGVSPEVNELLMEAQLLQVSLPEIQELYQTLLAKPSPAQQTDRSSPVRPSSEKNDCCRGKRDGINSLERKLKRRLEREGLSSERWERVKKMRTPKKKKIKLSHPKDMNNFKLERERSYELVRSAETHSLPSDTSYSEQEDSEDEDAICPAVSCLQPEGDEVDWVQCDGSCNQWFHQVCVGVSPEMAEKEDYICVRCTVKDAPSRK
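Coupled FDH/NAD⁺ fluorescence readout. KDM5BΔAP 200 nM final; compound titration, 10 min RT preincubation; substrate mix 12.5 µM H3K4me3, 25 µM 2-OG, 50 µM Fe(II), 100 µM ascorbate, 0.25 mM NAD⁺, 0.25 U/mL FDH; ΔRFU over 30 min.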
Active calls of the source: *; i = inactive; ? = inconclusive; · = no result shown; ! = not confirmed by another sample. A selection: hits, their analogues and other compounds. The true share with any hit is near 2.8%.

SMILES	IP6K1 inhibitor	KDM5B inhibitor
COc1ccc(CCNC(=O)Cc2c(C)c3c(cc(C)c4c(C)c(C)oc43)oc2=O)cc1OC	-16	i
COc1ccc(NC(=O)CSc2nc(CCSC)c(C)[nH]2)cc1	·	i
CCCc1c(C)nc2ccc(Cl)cc2c1-c1ccccc1	·	i
OCC1CN(Cc2ccc(Cl)o2)CCC12CCN(C1CCOCC1)CC2 (stereo not drawn)	-5	i
CN(C(=O)c1ccc2nc(-c3ccc(F)cc3)cn2c1)C1CCOCC1	18	22µM*
CC(C)Cc1nc2nccc(-c3ccc4c(c3)OCCCO4)n2n1	-4	28µM*
CC1=C(C(=O)Nc2ccccc2C)C(c2cccs2)n2nc(SCc3cc(C)ccc3C)nc2N1 (stereo not drawn)	0	i
COc1ccccc1-c1[nH]nc2ncc(C(=O)NCCc3ccccn3)nc12	10	?
O=C(NCc1ccccc1)c1csc(Nc2ccncn2)n1	-1	·
c1cnc2[nH]cc(-c3nc4ccncc4[nH]3)c2c1	5	35µM*!
Oc1ccc(Cl)cc1C=Nc1ccccc1C(F)(F)F	·	i
Cc1noc([C@@H]2CN(C(=O)CCc3c[nH]c4ccccc34)C[C@H]2CO)n1	-9	i
O=C(Nc1cnc(-c2ccc(Cl)cc2)nc1)c1cccs1	-9	?
COc1cc(-c2onc(C)c2C(=O)N(C)Cc2ccccc2)cc(OC)c1OC	20	?
CN(C)c1cc(=O)c2ccnc(-c3ccccc3Oc3ccccc3)c2o1	-11	35µM*
C=CCNC(=O)[C@@H]1Cc2cn(Cc3c(C)noc3C)c3cccc(c23)[C@H](CC(C)C)N1	-3	28µM*
O=c1[nH]cccc1NS(=O)(=O)c1ccc(F)cc1	·	i
O=C(NCc1ccncc1)c1cc(C2CC2)nc2onc(C3CCNC3)c12 (stereo not drawn)	11	?
COC(=O)[C@@H]1Cc2c([nH]c3ccccc23)[C@H]2C[C@H](NCCNC(C)=O)C[C@@H](c3ccccc3)N21	-14	28µM*
O=Cc1ccc(-c2cccc(Cl)c2)cc1	-14	32µM*
CC(=O)N1CC(CN2C(=O)c3c(c(C)nn3-c3ccccc3)C2C2CC2)C1 (stereo not drawn)	-13	·
COc1cc(NC(=O)COc2ccc3c(C)c(C)c(=O)oc3c2C)cc(OC)c1OC	·	i
COc1ccc(-c2ccnc3nc(C4CC4)nn23)c(F)c1	-5	25µM*
CN(C)c1cccc(C(=O)NC2CCN(c3cc(-c4ccccc4)[nH]n3)C2)c1 (stereo not drawn)	6	25µM*
Cc1ccc(CNC(=O)Cn2ccn3nc4c(c3c2=O)CCCCC4)cc1	31	5.6µM*
SMILES	IP6K1 inhibitor	KDM5B inhibitor
COc1cccc(CC(=O)N[C@@H]2CN(c3ncccn3)C[C@H]2CO)c1	6	25µM*
CNC(=O)c1ccc(Cn2cc(-c3nccn3C)nn2)o1	23	i
O=C(NCc1ccncc1)c1ccc2nccn2c1	0	?
CCOc1ccc(NC(=O)CCc2c(C)nc3nc(C)nn3c2C)cc1	8	i
COc1cc(CNCc2c(C(=O)O)c(C)n(Cc3c(C)cc(C)cc3C)c2C)cc(OC)c1OC	·	i
O=C(c1ccoc1)N1CCC(Nc2cccnc2)C1 (stereo not drawn)	0	13µM*
O=C(Nc1ccccc1)N1CC2CC(C1)[C@H]1CCCC(=O)N1C2 (stereo partly drawn)	-2	i
Cc1ccccc1-c1cc2c(nc1-c1ccccc1)nc(C(=O)NCCN(C)C)n2C	12	i
CC1(COc2ccc3[nH]ccc3c2)COc2ccc(C(=O)NC3CC3)cc2N1 (stereo not drawn)	-14	32µM*
Cc1ccc(-c2nc(C(=O)N3CCN(c4cc(C)ccc4C)CC3)no2)cc1	12	?
CN(C)c1ncc2c(n1)C(C)(C(=O)NCCCn1ccnc1)CCC2 (stereo not drawn)	-4	35µM*
CCc1noc(-c2cccn3c(CNC(=O)C(C)c4ccccc4)nnc23)n1 (stereo not drawn)	6	22µM*
O=C(NNC(=S)Nc1ccc(F)cc1)c1ccccc1	·	i
COc1cc(C2CC(=O)Nc3c(-c4ccccc4)nsc32)cc2c1OCO2 (stereo not drawn)	·	i
CCCc1noc(-c2cccn3c(CNC(=O)C4CC4)nnc23)n1	-2	25µM*
COc1ccc2c(c1)CCN=C2C[C@H]1CN(C(=O)Nc2ccccc2)CC[C@H]1CC(=O)O	0	?
CC(C)(C)OC(=O)N1CCC(c2c(C(=O)NCc3ccccc3)cnn2-c2ccc(F)cc2)CC1	-11	i
CCOC(=O)Nc1ccc(NS(=O)(=O)c2ccc(F)cc2C)cc1	·	i
CC(C)CCN1CCC2(CC1)C(=NC1CCCCC1)NC(=O)N2c1cc(F)cc(F)c1	-14	i
COc1ccc(-c2nc3cc(C)ccc3cc2CN2CCC[C@@H]2C(N)=O)cc1OC	26	?
CCCCCCCOC(=O)c1c(C)oc2c1cc(NS(=O)(=O)c1cccs1)c1ccccc12	·	i

Compound activity deposited in PubChem BioAssay by National Center for Advancing Translational Sciences (NCATS).
